# Compound activity from PubChem.
# KCNQ2 block = blocks the rat KCNQ2 potassium channel; CHO-K1 KCNQ2, FluxOR thallium flux, 20 min; hits give low values; AID 2156; 310,000 tested, 1.1% active; B-score at 10 µM; O88943;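 active = fluorescence ratio B-score at most minus 3 library SDs, with starting brightness B-score within 2 library SDs, cut at about -5.5 in these data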
# KCNQ2 pot = KCNQ2 (rat) channel potentiation | 310,000 tested, 0.54% active | O88943 | CHO-K1 KCNQ2, FluxOR thallium flux fluorescence; hits give high values | B-score at 10 µM;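 active = fluorescence ratio B-score at least 3 SD of library B-scores, with initial fluorescence B-score within 3 of them, cut at about 5.3 in these data; same plate scores as AID 2156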;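 note: B-score of peak minus minimum over baseline fluorescence ratio after K+ and Tl+ stimulus; positive B-score means potentiation of KCNQ2 with more thallium influx and brighter signal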
# KCNQ2 inh conf = confirmation of rat KCNQ2 potassium channel inhibitors | shares compounds with KCNQ2 block | KCNQ2-expressing cells, thallium flux, inhibition; hits give low values | activity change, negative = inhibition, % at 10 µM | 1,000 tested, 57% active | AID 493025;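 note: 0% = vehicle wells and values are ratio percent relative to vehicle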
# KCNQ1 spec = selectivity of KCNQ2 inhibitors against human KCNQ1 | KCNQ1-expressing cells, FluxOR thallium flux fluorescence; hits give low values | activity change, negative = inhibition, % at 10 µM | shares compounds with KCNQ2 block | 1,000 tested, 15% active;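 active = activity change at least 3 SD of negative controls below their mean in both duplicate wells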;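 note: CHO cells stably transfected with KCNQ1 and depolarized by potassium stimulus; peak minus minimum fluorescence over baseline after thallium addition; 0% = vehicle negative control and -100% = blank without thallium stimulus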
# CHO Tl ctr = activity in parental CHO cells lacking KCNQ2; shares compounds with KCNQ2 block; thallium flux counter-screen; hits give low values; activity change, % at 10 µM; 1,000 tested, 14% active; AID 493029;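 note: 0% = vehicle negative controls with stimulus buffer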
# Kir21 confirm = confirmation of mouse Kir2.1 potassium channel inhibitors; shares compounds with KCNQ2 pot; Kir2.1-expressing cells, FluxOR thallium flux fluorescence; hits give low values; Tl flux remaining, % of negative control (hits give low values), % at 10 µM; 2,300 tested, 41% active; AID 2032;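 active = Primary-screen hit whose thallium flux fell at least 3 control SD below untreated wells in both duplicates, with normal baseline fluorescence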;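 note: 0% = blank wells without stimulus and 100% = stimulated no-compound controls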
# HEK293 Tl flux = counter-screen for Kir2.1 inhibitors: effect in parental HEK293 cells; shares compounds with KCNQ2 pot; FluxOR thallium flux fluorescence; 0% = unstimulated blank wells; FluxOR signal as % of negative control (100 = no effect), % at 10 µM; 2,300 tested, 19% active;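 active = dye signal at least 3 control SD above or below untreated wells in both duplicates, raw fluorescence within 3, either direction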;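 note: percent is based on the flux ratio of peak minus minimum fluorescence over baseline F0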
# CHO-K1 Tl ctr = alters thallium flux in parental CHO-K1 cells, KCNQ2 counter-screen; shares compounds with KCNQ2 pot; FluxOR thallium flux fluorescence; zero = vehicle mean+3SD, 100% = vehicle-minus-blank window; activity increase over 3SD of controls, % at 10 µM; 1,200 tested, 43% active; AID 2282;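 active = signal rise of at least 3 SD above the untreated control mean, in both duplicate wells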;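 note: counter screen of KCNQ2 potentiator hits so any rise reflects channel-independent effects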
# KCNQ1 sel pot = selectivity of KCNQ2 potentiators: effect on human KCNQ1. activation over 3SD threshold, % at 10 µM. 1,200 tested, 28% active. CHO KCNQ1 stable, FluxOR thallium flux fluorescence; beyond 3SD, as % of vehicle-control signal. shares compounds with KCNQ2 pot. AID 2283;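 active = fluorescence ratio rise of at least 3 SD of vehicle wells above their mean, in both replicate wells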;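 note: 0% = vehicle mean plus 3 SD and 100% = vehicle minus unstimulated blank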
# KCNQ2 pot conf = rat KCNQ2 channel potentiator confirmation | shares compounds with KCNQ2 pot | CHO-KCNQ2 cells, FluxOR thallium flux fluorescence | potentiation, less the hit threshold, % at 10 µM | 1,200 tested, 68% active;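 active = fluorescence ratio rising 3 SD or more over the vehicle control mean in both replicates, plus primary screen hit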;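 note: peak minus minimum thallium fluorescence divided by baseline after K/Tl stimulus; 0% = vehicle mean plus 3 SD and 100% = vehicle minus unstimulated blank difference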
# Kir2-1 sel = tests whether KCNQ2 potentiators also affect mouse Kir2.1. shares compounds with KCNQ2 pot. HEK293 Kir2.1, FluxOR thallium flux fluorescence. activity over 3SD threshold, % at 10 µM. 1,200 tested, 2% active;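 active = fluorescence ratio rise of at least 3 SD above the vehicle-control mean, seen in both replicates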;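 note: 0% = vehicle mean plus 3 SD and 100% = vehicle minus no-stimulus blank window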
# KCNQ2 W236L MoA = potentiates the retigabine-insensitive rat KCNQ2 W236L mutant channel. AID 2558. shares compounds with KCNQ2 pot. 940 tested, 10% active. CHO KCNQ2-W236L, automated patch clamp current. current increase over 3SD of negative controls (%), hits give high values, % at 25 µM;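 active = current increase at least 3 SD of the untreated controls above them in both duplicate recordings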
# Numbers without * were called inactive; i = inactive; / = no result shown. Sampled rows, rich in hits. Any-hit rate of the full collection: about 1.6%. Unless noted, the rule behind the calls is not given here.
SMILES,KCNQ2 block,KCNQ2 pot,Kir21 confirm,HEK293 Tl flux,others
CC1CCCC(n2c(=S)[nH]c3ccccc3c2=O)C1C (stereo unspecified),i,11*,i,i,CHO-K1 Tl ctr=-15;KCNQ1 sel pot=-19;KCNQ2 pot conf=6.8*;Kir2-1 sel=-27;KCNQ2 W236L MoA=i
COc1ccc(NC(=O)Cc2ccc(Cl)c(Cl)c2)cn1,i,/,/,/,
C=CCOn1c(-n2nc(C)cc2C)nc2ccccc2c1=O,i,/,/,/,
Cc1ccc2c(c1)N(C(=O)CCC(=O)N1CCN(c3ccccc3)CC1)CCO2,i,0.01,/,/,
CCN(Cc1ccccc1)C(=O)c1ccc(C(=O)N(CC)Cc2ccccc2)cc1,i,/,/,/,
Cc1cccc(CSc2nnc([C@@H]3CCCN3C(=O)OC(C)(C)C)o2)c1,i,/,56%*,i,
CN(C)c1ccc(NC(=O)CN2C(=O)CC(c3ccccc3)=Nc3ccccc32)cc1,i,1.9,/,/,
CCC(C)(C)c1ccc(OCCCC[n+]2cccc(C)c2)c(C(C)(C)CC)c1,-8.4*,-8.4,33%*,i,KCNQ2 inh conf=i;KCNQ1 spec=i;CHO Tl ctr=i
O=C(CSc1cccc[n+]1[O-])N1CCCc2ccccc21,i,15*,i,i,CHO-K1 Tl ctr=-8;KCNQ1 sel pot=1.2*;KCNQ2 pot conf=-19;Kir2-1 sel=-30
CCc1ccc(O)c(CNCCNCc2cc(CC)ccc2O)c1,i,2.8,50%*,i,
CCN(CC(=O)NC(C)(C)C)C(=O)CCl,i,0.14,/,/,
Cc1cc(=O)n2[nH]c(C)c(-c3ccccc3)c2n1,i,/,/,/,
CCC(C)c1ccc(C(C)NC(=S)NC2CCCCC2)cc1 (stereo unspecified),i,13*,/,/,CHO-K1 Tl ctr=57*;KCNQ1 sel pot=37*;KCNQ2 pot conf=34*;Kir2-1 sel=-50;KCNQ2 W236L MoA=i
CN(c1ccc(OCC(=O)NCCc2ccccc2)cc1)S(=O)(=O)c1ccc(Cl)cc1,i,/,/,/,
CCCCc1c(C(=O)O)cc(OC)cc1C(=O)O,i,0.45,/,/,
Cc1ccc([N+](=O)[O-])c(OCCCN2CCC(Cc3ccccc3)CC2)c1,i,/,/,/,
O=C1CCN(S(=O)(=O)c2ccccc2)CCN1CCOCc1ccc(Cl)cc1,i,/,/,/,
O=C1NN(c2ccccc2)C(=O)/C1=C/c1coc2ccccc2c1=O,i,/,/,/,
COc1ccc(C(=O)/C=C/Nc2ccc(S(=O)(=O)Nc3cc(OC)nc(OC)n3)cc2)c(OC)c1,i,0.06,/,/,
Nc1nc(Nc2cccc(F)c2)nc(NCc2ccco2)c1[N+](=O)[O-],i,/,/,/,
COc1ccccc1N1CCN(c2nc(C)nc3c2oc2ccccc23)CC1,-6.9*,-6.9,/,/,KCNQ2 inh conf=i;KCNQ1 spec=i;CHO Tl ctr=i
COc1ccccc1N1CCN(C(=O)CSc2nc(-c3ccco3)cc(C(F)(F)F)n2)CC1,i,12*,i,i,CHO-K1 Tl ctr=16*;KCNQ1 sel pot=13*;KCNQ2 pot conf=11*;Kir2-1 sel=-27;KCNQ2 W236L MoA=i
CCOc1ccc(NS(=O)(=O)c2ccc(C(=O)N(C)Cc3cccc(OC)c3OC)cc2)cc1,i,/,/,/,
